# In PubChem BioAssay AID588458 (Sanford-Burnham Center for Chemical Genomics, 2011):
# The whole screen tested about 360,000 compounds, of which about 3,000 (0.83%) were called active. This is one part of a sample in which actives are shown more often than they occur. Unmarked numbers belong to inactive results. Cut-off read from the data, not from the text of the source: active = inhibition above about 50%; inactive = the rest.
# Target: DNA (cytosine-5)-methyltransferase 1 (Homo sapiens) (UniProt P26358)
# Sequence (P26358 504-1616 limits assumed): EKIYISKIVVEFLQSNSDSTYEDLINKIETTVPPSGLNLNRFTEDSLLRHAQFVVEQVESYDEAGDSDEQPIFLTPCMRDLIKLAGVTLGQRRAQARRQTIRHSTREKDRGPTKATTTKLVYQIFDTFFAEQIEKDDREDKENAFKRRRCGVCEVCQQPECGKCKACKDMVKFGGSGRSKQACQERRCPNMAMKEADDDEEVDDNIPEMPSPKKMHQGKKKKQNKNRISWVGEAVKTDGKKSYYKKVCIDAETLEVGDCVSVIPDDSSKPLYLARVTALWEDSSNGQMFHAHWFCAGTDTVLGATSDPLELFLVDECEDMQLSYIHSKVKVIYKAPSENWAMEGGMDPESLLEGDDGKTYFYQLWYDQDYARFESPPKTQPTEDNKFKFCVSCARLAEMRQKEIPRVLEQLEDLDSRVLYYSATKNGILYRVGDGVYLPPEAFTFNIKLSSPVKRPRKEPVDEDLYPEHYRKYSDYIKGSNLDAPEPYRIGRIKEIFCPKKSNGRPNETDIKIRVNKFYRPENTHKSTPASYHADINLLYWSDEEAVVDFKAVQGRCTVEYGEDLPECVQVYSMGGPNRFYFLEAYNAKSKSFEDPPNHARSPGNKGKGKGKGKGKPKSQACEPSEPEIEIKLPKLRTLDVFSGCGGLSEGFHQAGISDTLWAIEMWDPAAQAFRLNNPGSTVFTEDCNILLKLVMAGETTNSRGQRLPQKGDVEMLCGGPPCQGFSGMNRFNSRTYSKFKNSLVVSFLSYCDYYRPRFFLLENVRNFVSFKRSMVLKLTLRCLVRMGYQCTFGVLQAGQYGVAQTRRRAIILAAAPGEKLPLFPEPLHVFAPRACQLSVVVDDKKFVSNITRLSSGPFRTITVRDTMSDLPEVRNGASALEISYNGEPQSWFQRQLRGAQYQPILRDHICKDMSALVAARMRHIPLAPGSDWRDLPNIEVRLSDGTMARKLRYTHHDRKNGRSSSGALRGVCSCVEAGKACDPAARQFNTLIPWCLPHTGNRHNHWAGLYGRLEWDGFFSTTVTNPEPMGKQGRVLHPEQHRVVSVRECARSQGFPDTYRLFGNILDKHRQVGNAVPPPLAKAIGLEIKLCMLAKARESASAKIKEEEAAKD
# Assay: inhibition of DNA methyltransferase DNMT1 – biochemical, molecular beacon, fluorescence, HinP1I cleavage, uHTS, primary screen (AID 588458)
# Conditions: at 10 µM, active compounds read high
row,Structure (SMILES),inhibition (reported as % activation of signal)
1,CC(C)(C)NC(=O)CN(Cc1cccs1)C(=O)CNS(=O)(=O)c1ccccc1,-3.38%
2,CC(C)C(=O)Nc1ccc2c(c1)oc1ccccc12,-5.97%
3,CN1CCN(C(=O)c2ccccc2NC(=O)COc2ccccc2Cl)CC1,0.74%
4,CCOC(=O)N1CCN(Cc2nc3c(c(=O)n(C)c(=O)n3C)n2Cc2ccccc2)CC1,1.29%
5,OCC(O)C1OCOC(C(O)CO)C1O (stereo unspecified),-1.63%
6,COc1cc(C2C(N3C(=O)c4ccccc4C3=O)C(=O)N2c2ccc(C)c(C)c2)cc(OC)c1OC (stereo unspecified),-2.9%
7,Cc1cc(O)c(Sc2ccccc2)c(=O)o1,4.53%
8,CCOC(=O)c1cccc(NC(=O)C2CCCN(S(=O)(=O)c3cnc[nH]3)C2)c1 (stereo unspecified),76.5% (active)
9,CCCOc1ccc(Cc2c(Cl)nc(SC)nc2NC)cc1,5.36%
10,O=C(Nc1ccc(Cl)cc1)c1cccc(OC(=S)N2CCOCC2)c1,0.14%
11,O=C(NCc1ccco1)C1CCCN(S(=O)(=O)c2cnc[nH]2)C1 (stereo unspecified),-1.66%
12,Cc1[nH]c2ccccc2c1C(=O)COC(=O)c1c(-c2ccccc2)noc1C,-10.3%
13,O=C(CSc1nc2ccccc2c(=O)[nH]1)Nc1nc(-c2ccc(Br)cc2)cs1,93.2% (active)
14,COc1cccc(NC(=O)CSc2nccn(-c3ccc4c(c3)OCCO4)c2=O)c1,0.94%
15,Cc1cn([C@H]2C[C@H](O)[C@@H](/C=C/C(=O)NCCCc3ccccc3)O2)c(=O)[nH]c1=O,1%
16,Cc1ccc2[nH]c(=O)c(-c3nc4c(C)cccn4c3NCc3ccco3)cc2c1,50.4% (active)
17,O=C(NCc1ccncc1)c1ccc(NS(=O)(=O)c2cccc([N+](=O)[O-])c2)cc1,-0.75%
18,Cc1ccc(C)c(C(O)c2ncc(-c3cccc4ccccc34)[nH]2)c1 (stereo unspecified),-0.1%
19,COc1ccc(CC(=O)NCc2nnc(SCC(=O)Nc3ncc(C)s3)n2C)cc1,-1.25%
20,Cc1ccc(O)c(/C=N/NC(=O)COc2ccc3c(C)cc(=O)oc3c2)c1,59.9% (active)
21,CCc1c(C)nc2c(-c3ccccc3)c(C)nn2c1Nc1ccc(NC(C)=O)cc1,-6.65%
22,COc1ccccc1NC(=O)Nc1nnc(Cc2ccc(F)cc2)s1,9.56%
23,COc1ccc(CN2C[C@H]3CON(C)[C@H]3C[C@H]2c2ccc(-c3cccc(F)c3)cc2)cc1,-13.2%

row,Structure (SMILES),inhibition (reported as % activation of signal)
1,Cc1cc(C)cc(OCC(=O)Nc2ccc(N3CCOCC3)cc2N2CCOCC2)c1,-5.22%
2,O=C(Nc1ccccc1)c1cc2ccccc2[nH]1,-1.95%
3,COCCNC(=O)C1(C)CCCN(Cc2cccc(F)c2)C1 (stereo unspecified),-1.11%
4,CCc1ccc(NC(=O)CS(=O)CC(=O)NCCCc2ccccc2)cc1 (stereo unspecified),58.9% (active)
5,COc1ccc(C(=O)/C=C/c2ccc(-c3ccccc3)cc2)cc1CSCC(=O)O,56% (active)
6,O=C1CC(Cc2ccc(Cl)cc2)C(=O)N1c1cc(Cl)ccn1 (stereo unspecified),1.99%
7,O=C(COc1ccc([N+](=O)[O-])cc1)Nc1ccc(N2CCCC2)cc1,92.5% (active)
8,CN(C)/C=C(/C(=O)c1ccc(Cl)cc1)S(=O)(=O)c1ccccc1,70% (active)
9,CCOC(=O)C1CCCN(C(=O)c2ccc(N(C)C)cc2)CC1 (stereo unspecified),-7.05%
10,Clc1ccc(C2=CSC3=Nc4cccc5cccc(c45)N23)cc1,61.1% (active)
11,O=C(COC(=O)c1ccc(S(=O)(=O)N2CCc3ccccc3C2)cc1)NC(=O)NCc1ccco1,4.21%
12,O=C(Nc1ccc(C(=O)NCc2ccccc2Cl)cc1)C1=CSCCO1,-10.3%
13,CC1(Oc2cccc(F)c2)CCN(Cc2ccccc2OC(F)F)C1 (stereo unspecified),8.51%
14,O=c1[nH]c(/C=C\c2cccc(C(F)(F)F)c2)nc(O)c1[N+](=O)[O-],4.66%
15,CCOC(=O)c1c(C)[nH]c2c1-c1ccccc1C(=O)C2=O,93.5% (active)
16,Cc1ccccc1CC1(CO)CCCN(Cc2ccc3c(c2)OCCO3)C1 (stereo unspecified),-0.5%
17,Cc1cccc(NC(=S)N(CCN(C)C)C(C)c2ccco2)c1 (stereo unspecified),-0.09%
18,COc1cccc(N2CCN(C(=O)C3CCCN(S(=O)(=O)c4cnc[nH]4)C3)CC2)c1 (stereo unspecified),-15.4%
19,Cc1ccc(OCc2nnc(SC3CCc4ccccc4C3=O)n2C)cc1 (stereo unspecified),-0.48%
20,C[C@H]1CN([C@@H](C)CO)C(=O)CCCn2cc(nn2)CO[C@@H]1CN(C)S(=O)(=O)c1ccccc1C#N,8.79%
21,COc1ccc(C)cc1NC(=O)c1cc(-c2ccccc2)nc2c1cnn2C(C)C,-4.87%
22,COc1ccccc1N(CC(=O)Nc1ccc(C(F)(F)F)cc1)S(C)(=O)=O,7.89%
23,Oc1c(C(c2cccs2)N2CCN(c3ccc(F)cc3)CC2)sc2ncnn12 (stereo unspecified),5.11%
